This passage reports myelination results from the supplement of paper PMC4840960.

SMILES strings stand for the structures. Values without a mark were called inactive.

The subject of the experiment is E18 rat cortical neuron-glia co-culture. Nature of the experiment: myelination (MBP fiber length per Olig2+ nucleus), % of 1 µM DAPT response (DMSO = 0) (% of DAPT); higher = more myelination, active = 50 or more. The following applies: 5 µM; treatment time: 8 days (DIV5-DIV13). Put shortly:
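Primary E18 rat cortical co-cultures (papain-dissociated, 20,000 cells/well on poly-d-lysine/laminin 96-well plates) received library compounds at 1 or 5 µM in myelination medium from DIV5 to DIV13. Cells were fixed in 4 % paraformaldehyde and immunostained for MBP and Olig2 with DAPI, and four 10X fields per well in duplicate wells were analysed. Myelination was continuous straight MBP fiber length per Olig2+ nucleus, normalised to 0.1 % DMSO (0) and a 1 µM positive control (100).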
As for `C=CC[C@@H]1/C=C(\C)C[C@H](C)C[C@H](OC)[C@H]2O[C@@](O)(C(=O)C(=O)N3CCCC[C@H]3C(=O)O[C@H](/C(C)=C/[C@@H]3CC[C@@H](O)[C@H](OC)C3)[C@H](C)[C@@H](O)CC1=O)[C@H](C)C[C@@H]2OC` [Tacrolimus], the myelination was -22.8.

As for `Cc1c(O)cccc1C(=O)N[C@@H](CSc1ccccc1)[C@H](O)CN1C[C@H]2CCCC[C@H]2C[C@H]1C(=O)NC(C)(C)C` [Nelfinavir], the myelination was -44.3.

For the compound `CNC(=N)NCCC[C@H](N)C(=O)O`, the myelination is -9.76.

As to `N[C@@H]1CONC1=O` [Cycloserine], the myelination was -32.4.

Regarding `CCN(CC)CC(=O)Nc1c(C)cccc1C` [Lidocaine], the myelination was -24.5.

On to `CCC1(c2ccccc2)C(=O)NCNC1=O` [Primidone], for which the myelination is -3.74.
